From publication PMC11062922 (Nature Chemical Biology, 2023)
Like-named read-outs stand apart in the source and are kept apart here.

Key:
Design in all cases: species or system human, MV4-11 + K-562 + COLO205 + SK-N-BE2 + OVCAR-8
[1] = test system: HSP90B1; conditions: read-out: apparent Kd, n = 1
[2] = test system: PKN3; conditions: read-out: apparent Kd; compound concentrations:100 nM and 1000 nM (sheet 'Samples'); n = 1
[3] = test system: PRKX; conditions: read-out: apparent Kd; compound concentrations:100 nM and 1000 nM (sheet 'Samples'); n = 1
[4] = test system: ROCK2; conditions: read-out: apparent Kd; compound concentrations:100 nM and 1000 nM (sheet 'Samples'); n = 1
[5] = test system: HCK; conditions: read-out: apparent Kd; compound concentrations: 100 nM and 1000 nM (sheet 'Samples'), CATDS: 0.18431163144464899; n = 1
[6] = test system: MAPK14; conditions: read-out: apparent Kd; compound concentrations: 100 nM and 1000 nM (sheet 'Samples'), CATDS: 0.18472106160443499; n = 1
[7] = test system: MDN1; conditions: read-out: apparent Kd; compound concentrations: 100 nM and 1000 nM (sheet 'Samples'), CATDS: 0.171379045218121; n = 1
[8] = test system: RET; conditions: read-out: apparent Kd; compound concentrations: 100 nM and 1000 nM (sheet 'Samples'), CATDS: 0.22274296302997099; n = 1
[9] = test system: YES1; conditions: read-out: apparent Kd; compound concentrations: 100 nM and 1000 nM (sheet 'Samples'), CATDS: 0.26066512285863302; n = 1
[10] = test system: IARS; conditions: read-out: apparent Kd; compound concentrations: 100 nM and 1000 nM (sheet 'Samples'), CATDS: 1; n = 1
[11] = test system: HSP90AA1; conditions: read-out: apparent Kd; compound concentrations: 100 nM and 1000 nM (sheet 'Samples'), CATDS: 0.146358991547622; n = 1
[12] = test system: HSPE1; conditions: read-out: apparent Kd, n = 1
[13] = test system: PGK1; conditions: read-out: apparent Kd; compound concentrations: 100 nM and 1000 nM (sheet 'Samples'), CATDS: 0.56711536004942897; n = 1
[14] = test system: PKM; conditions: read-out: apparent Kd; compound concentrations: 100 nM and 1000 nM (sheet 'Samples'), CATDS: 0.16665150952337399; n = 1
[15] = test system: GSK3A; conditions: read-out: apparent Kd, n = 1
[16] = test system: GSK3B; conditions: read-out: apparent Kd, n = 1
[17] = test system: ICK; conditions: read-out: apparent Kd, compound concentrations: 100 nM and 1000 nM (sheet 'Samples'), n = 1
[18] = test system: IRAK3; conditions: read-out: apparent Kd; compound concentrations:100 nM and 1000 nM (sheet 'Samples'); n = 1
[19] = test system: STK16; conditions: read-out: apparent Kd; compound concentrations:100 nM and 1000 nM (sheet 'Samples'); n = 1
[20] = test system: STRADA; conditions: read-out: apparent Kd; compound concentrations: 100 nM and 1000 nM (sheet 'Samples'), CATDS: 0.19302175262426299; n = 1
[21] = test system: PIK3C3; conditions: read-out: apparent Kd; compound concentrations: 100 nM and 1000 nM (sheet 'Samples'), CATDS: 0.26990158235455203; n = 1
[22] = test system: PIK3CB; conditions: read-out: apparent Kd, n = 1
[23] = test system: PRKCD; conditions: read-out: apparent Kd; compound concentrations: 100 nM and 1000 nM (sheet 'Samples'), CATDS: 0.45951776162212499; n = 1
[24] = test system: JAK2; conditions: read-out: apparent Kd; compound concentrations: 100 nM and 1000 nM (sheet 'Samples'), CATDS: 1; n = 1
[25] = test system: NQO2; conditions: read-out: apparent Kd; compound concentrations:100 nM and 1000 nM (sheet 'Samples'); n = 1
[26] = test system: TGFBR1; conditions: read-out: apparent Kd; compound concentrations: 100 nM and 1000 nM (sheet 'Samples'), CATDS: 0.31893275464491699; n = 1
[27] = compound concentrations:100 nM and 1000 nM (sheet 'Samples')

COc1cc(C2=NC(c3ccc(Cl)cc3F)C(C(=O)Nc3ccc4[nH]ncc4c3)=C(C)N2)ccn1.O=C(O)C(F)(F)F (centres unmarked) [GSK534911A]
potency estimated from few doses [1, 27]: 1110 nM
potency estimated from few doses [2]: 1830 nM
potency estimated from few doses [3]: 1320 nM
potency estimated from few doses [4]: 220 nM

COc1cc(Nc2nccc(-c3c(-c4cccc(NC(=O)c5c(F)cccc5F)c4)nn4ccccc34)n2)cc(OC)c1OC [GSK323521A]
potency estimated from few doses [5]: 1570 nM
potency estimated from few doses [6]: 1560 nM
potency estimated from few doses [7]: 1860 nM
potency estimated from few doses [8]: 1070 nM
potency estimated from few doses [9]: 812 nM

Cc1ccc(-c2nc(Nc3ccncc3)c3ccccc3n2)s1 [GSK189015A]
potency estimated from few doses [10]: 1440 nM

Cn1cc(C2=C(c3ccccc3C(F)(F)F)C(=O)NC2=O)c2ccccc21 [RO0317717-000]
potency estimated from few doses [11]: 1690 nM
potency estimated from few doses ([1]; compound concentrations: 100 nM and 1000 nM (sheet 'Samples'), CATDS: 0.15036452413929899): 1530 nM
potency estimated from few doses ([12]; compound concentrations: 100 nM and 1000 nM (sheet 'Samples'), CATDS: 0.26644464467786899): 337 nM
potency estimated from few doses [13]: 87.1 nM
potency estimated from few doses [14]: 1090 nM

O=C(Nc1n[nH]c2cc(-c3ccco3)ccc12)C1CC1 [SB-737447]
potency estimated from few doses [15, 27]: 498 nM
potency estimated from few doses [16, 27]: 645 nM

O=C(Nc1ccccc1F)NC1CCN(c2ccnc(Nc3ccc(F)cc3)n2)C1 (centres unmarked) [GSK1379722A]
potency estimated from few doses ([1]; compound concentrations: 100 nM and 1000 nM (sheet 'Samples'), CATDS: 1): 875 nM

COc1cccc2c1c(C1=C(c3cn(C)c4ccccc34)C(=O)NC1=O)cn2C [RO0317494-000]
potency estimated from few doses ([15]; compound concentrations: 100 nM and 1000 nM (sheet 'Samples'), CATDS: 0.489076637072761): 149 nM
potency estimated from few doses ([16]; compound concentrations: 100 nM and 1000 nM (sheet 'Samples'), CATDS: 0.37680240996491099): 241 nM
potency estimated from few doses ([17]; CATDS: 0.23248137577465): 912 nM

COc1cc(C=NNc2ncnc3c2cnn3-c2ccccc2)ccc1O [GW513184X]
potency estimated from few doses [18]: 1310 nM
potency estimated from few doses [19]: 1950 nM

CCCn1cc(C2=C(c3cn(C)c4ccccc34)C(=O)NC2=O)c2ccccc21 [RO0318549-000]
potency estimated from few doses ([15]; compound concentrations: 100 nM and 1000 nM (sheet 'Samples'), CATDS: 0.30461249661504503): 823 nM
potency estimated from few doses ([16]; compound concentrations: 100 nM and 1000 nM (sheet 'Samples'), CATDS: 0.29770520720673899): 857 nM
potency estimated from few doses ([17]; CATDS: 0.23938622627213799): 1320 nM
potency estimated from few doses [20]: 2260 nM

O=c1cc(N2CCOCC2)nc2n(Cc3cccc(Cl)c3Cl)c3ccccc3n12 [GSK2299009A]
potency estimated from few doses ([1]; compound concentrations: 100 nM and 1000 nM (sheet 'Samples'), CATDS: 0.28143783483282298): 1040 nM
potency estimated from few doses [21]: 1170 nM
potency estimated from few doses ([22]; compound concentrations: 100 nM and 1000 nM (sheet 'Samples'), CATDS: 0.57413084763850397): 251 nM

[2H]C([2H])(c1cccc(C(F)(F)F)c1C)n1ccn2c(=O)cc(N3CCOCC3)nc12 [GSK2289044B]
potency estimated from few doses [1, 27]: 112 nM
potency estimated from few doses [22, 27]: 16 nM

O=C(Nc1n[nH]c2nc(-c3ccco3)ccc12)C1CC1 [SB-743899]
potency estimated from few doses ([15]; compound concentrations: 100 nM and 1000 nM (sheet 'Samples'), CATDS: 0.54830406508791196): 1390 nM
potency estimated from few doses [23]: 1990 nM

COC(=O)Nc1nc2ccc(S(=O)(=O)c3ccc(NC(=O)Nc4cc(C(F)(F)F)ccc4F)cc3)cc2[nH]1.Cl [GW680908A]
potency estimated from few doses [24]: 356 nM

Fc1ccc(-c2c(-c3ccccn3)nc3n2CCS3)cc1 [SKF-104365]
potency estimated from few doses [12, 27]: 149 nM
potency estimated from few doses [25]: 1340 nM
potency estimated from few doses [26]: 537 nM
